Experimental data published in paper PMC5540273 (PLoS ONE, 2017).

Columns and labels:
Conditions in all cases: concentration: 1 μM,replicates: in singlicate; n = 1
NEK11 = tested on: NEK11
NEK1 = tested on: NEK1
NEK2 = tested on: NEK2
NEK3 = tested on: NEK3
NEK4 = tested on: NEK4
NEK5 = tested on: NEK5
NEK6 = tested on: NEK6
NEK7 = tested on: NEK7
NEK9 = tested on: NEK9
NIK = tested on: T1, NIK
T1 construct: gene MAP3K14
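Note: KINOMEscan kinase panel screen.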

Compound	%Inh (NEK11) [%]	%Inh (NEK1) [%]	%Inh (NEK2) [%]	%Inh (NEK3) [%]	%Inh (NEK4) [%]	%Inh (NEK5) [%]	%Inh (NEK6) [%]	%Inh (NEK7) [%]	%Inh (NEK9) [%]	%Inh (NIK) [%]
OCCn1cc(-c2cnc3nnn(Cc4ccc5ncccc5c4)c3n2)cn1	0	0	6	32	0	0	0	8	0	15
Cc1cccc2c(-c3ccncc3)c(-c3ccc(F)cc3)nn12.Cl [GW461487]	4	0	0	0	0	16	0	0	15	10
Cc1ccc(Nc2ccnc(Nc3ccc4c(c3)CS(=O)(=O)C4)n2)cc1O.Cl [GW579362]	5	31	17	46	3	70	0	23	27	27
COc1cc2nccc(Nc3ccc(Oc4ccccc4)cc3)c2cc1OC.Cl [GI261656]	0	0	0	0	0	0	0	0	2	0
CS(=O)(=O)Nc1ccc(-c2ccnc3[nH]ccc23)cc1 [GSK993273]	17	15	0	4	16	2	0	10	14	22
C[C@@H]1CNc2c(sc3ccc4nc(-c5ccncc5)ccc4c23)C(=O)N1	0	0	0	30	0	0	3	5	0	90.3
NC(=O)c1ccc(-c2cc3ncnc(SCC(=O)O)c3s2)cc1	0	0	0	35	0	0	7	0	0	0
O=C(Nc1ccc(Oc2ccc3nc(NC(=O)C4CC4)cn3n2)c(F)c1)c1cccn(-c2ccccc2)c1=O	0	0	0	8	0	54	6	0	0	0
CC(C(=O)NC1CCN(c2ccnc(Nc3ccc(F)cc3)n2)C1)c1ccc(Cl)cc1 (stereo not drawn) [GSK1379713]	25	0	0	0	0	15	0	28	34	11
O=C(Nc1n[nH]c2cc(-c3ccco3)ccc12)C1CC1 [SB-737447]	24	6	0	28	7	0	0	0	0	0
COc1cc2c(Nc3ccc(NC(=O)c4ccccc4)cc3)ncnc2cc1OCCCN1CCOCC1 [GSK301329]	0	0	0	0	22	0	0	0	13	9
CCn1c(-c2nonc2N)nc2cncc(CNC3CCNCC3)c21.Cl [SB-747651]	11	0	0	15	28	2	0	6	38	13
Cc1ccn2nc(-c3ccc(F)cc3)c(-c3ccncc3)c2c1.Cl [GW457859]	43	12	0	3	0	0	0	0	4	38
C[C@@H]1CNc2c(sc3ccc4nc(-c5ccc(O)cc5)ccc4c23)C(=O)N1	0	0	0	20	0	0	38	11	8	84
O=c1[nH]cc(-c2ccc(O)cc2)c2sc(-c3ccncc3)cc12 [GSK1033723]	23	0	0	0	0	17	0	0	18	0
C[C@@H](Oc1cc(-n2cnc3cc(-c4cnn(C)c4)ccc32)sc1C(N)=O)c1ccccc1Cl [GSK580432]	0	88	99.2	0	0	99.7	41	71	81	7
COC(=O)c1cccc(NC(=O)NC2CCN(c3ccnc(NCc4ccc(F)cc4)n3)CC2)c1 [GSK1379860]	7	0	0	0	6	0	0	4	0	8
Cc1ccc(C(=O)Nc2ccc(Oc3ccc4nc(NC(=O)C5CC5)cn4c3)c(F)c2)c(=O)n1-c1ccccc1	0	0	5	0	0	0	0	0	0	0
CN(c1ccccc1CNc1nc(Nc2ccc3c(c2)CC(=O)N3)ncc1C(F)(F)F)S(C)(=O)=O	0	0	0	32	0	0	26	64	53	0
CS(=O)(=O)c1cccc(CNc2nc(Nc3ccc4c(c3)[C@@H]3C[C@@H]4CNC3=O)ncc2C(F)(F)F)c1	0	0	0	23	1	0	19	12	2	26
C[C@@H](Oc1cc(-n2cnc3ccc(-c4ccncc4)cc32)sc1C(N)=O)c1ccccc1Cl [GSK483724]	0	51	86	0	4	72	14	17	76	1
O=C1NCCc2[nH]c(-c3ccncc3)cc21	0	0	0	18	0	2	29	0	0	44
Cc1ccc(CC(=O)N2CCc3cc(-c4cn(C)c5ncnc(N)c45)ccc32)cc1 [GSK2634758]	59	31	96.9	7	11	45	19	0	20	16

Compound	%Inh (NEK11) [%]	%Inh (NEK1) [%]	%Inh (NEK2) [%]	%Inh (NEK3) [%]	%Inh (NEK4) [%]	%Inh (NEK5) [%]	%Inh (NEK6) [%]	%Inh (NEK7) [%]	%Inh (NEK9) [%]	%Inh (NIK) [%]
COc1cccc(OC)c1C(=O)Nc1cccc(-c2nn3ccccc3c2-c2ccnc(Nc3cccc(F)c3)n2)c1 [GSK361065]	0	0	4	7	0	10	17	0	0	0
CN(c1cccc(CNc2nc(Nc3ccc4c(c3)CC(=O)N4)ncc2C(F)(F)F)c1)S(C)(=O)=O	0	0	0	20	0	17	23	0	6	21
CS(=O)c1ccc(-c2coc3ccc(-c4n[nH]c(=O)o4)cc23)cc1 (stereo not drawn)	0	0	0	15	0	0	0	19	0	0
c1ccc(Oc2ccc(Nc3ccnc4ccc(-c5ccccn5)cc34)cc2)cc1 [GW407034]	0	0	0	9	28	0	1	0	0	9
CNC(=O)c1ccccc1Nc1nc(Nc2cccc(CS(C)(=O)=O)c2)ncc1C.O=CO [GSK1520489]	66	71	78	86	70	100	83	94.9	78	23
CN1CCN(CCCNc2nccc(-c3c(-c4ccc(F)cc4)nn4cc(C(N)=O)ccc34)n2)CC1 [GW622475]	0	0	8	6	10	15	0	25	41	5
CCn1c(-c2nonc2N)nc2cncc(Br)c21 [SB-738004]	40	0	0	19	0	10	19	0	11	79
C[C@@H](Oc1cc(-n2cnc3cc(-c4ccncc4)ccc32)sc1C(N)=O)c1ccccc1Cl [GSK479719]	0	66	96.5	5	21	82	0	12	62	0
COc1cc2ncn(-c3cc(OCC4CCCCC4)c(C(N)=O)s3)c2cc1OC [GSK204559]	0	12	40	0	10	9	0	21	33	16
Cc1ccc2c(-c3ccnc(Nc4ccc(C(F)(F)F)cc4)n3)cnn2n1 [GW819776]	0	0	0	78	9	84	0	2	6	10
CCN1CCN(CCCC(=O)Nc2n[nH]c3nc(-c4ccc(O)cc4)c(Br)cc23)CC1 [SB-731579]	0	0	0	18	0	0	0	5	22	27
COc1cccc(C2=C(Nc3cccc(Cl)c3)C(=O)NC2=O)c1 [SB-341556]	0	0	13	5	29	0	0	5	1	26
Cc1nnc(-c2ccc3occ(-c4ccc(S(C)=O)cc4)c3n2)o1 (stereo not drawn)	0	0	0	23	0	0	0	0	0	0
COc1cc(Nc2nccc(N3CCC(NC(=O)c4cccc(C#N)c4)C3)n2)cc(OC)c1OC (stereo not drawn) [GSK1379751]	0	33	13	34	2	97.1	33	11	0	27
CC(C)S(=O)(=O)N1CCN(Cc2ccc3c(c2)nc(NC(=O)c2ccsc2)n3C[C@H](O)c2ccccc2)CC1 [GW635815]	1	0	0	0	9	8	0	0	1	9
CCOC(=O)N1CCC(n2cnc(-c3ccc(F)cc3)c2-c2ccnc(N)n2)CC1 [SB-219952]	20	0	0	21	15	26	0	31	23	0
CSc1nccc(-c2c(-c3ccc(F)cc3)ncn2CCCN2CCOCC2)n1.Cl [SB-217146]	0	0	0	38	0	0	0	8	0	33
O=C(NCC1CC1)c1ccc(-c2cc(C(=O)NC3CC3)ccc2F)cc1 [GW810445]	0	3	0	0	0	0	0	0	0	0
Cl.c1ccc(Oc2ccc(Nc3ccnc4cc(-c5ccc(CN6CCNCC6)o5)ccc34)cc2)nc1 [GW567142]	0	0	6	2	0	0	0	5	17	7
CCCC(=O)Nc1n[nH]c2ncccc12 [SB-601436]	4	0	0	0	0	0	0	13	0	10
COC(=O)c1cccc(NC(=O)NC2CCN(c3ccnc(Nc4cc(OC)c(OC)c(OC)c4)n3)C2)c1 (stereo not drawn) [GSK1379767]	0	52	22	17	0	100	0	37	26	32
COc1ccc(Nc2nccc(N3CCC(NC(=O)c4cccc(C#N)c4)C3)n2)cc1 (stereo not drawn) [GSK1379730]	0	0	0	0	3	12	30	0	0	0
Cn1cc(-c2cccc3c(N)c(C(N)=O)nnc23)cn1	0	0	15	22	16	6	5	0	0	21

Compound	%Inh (NEK11) [%]	%Inh (NEK1) [%]	%Inh (NEK2) [%]	%Inh (NEK3) [%]	%Inh (NEK4) [%]	%Inh (NEK5) [%]	%Inh (NEK6) [%]	%Inh (NEK7) [%]	%Inh (NEK9) [%]	%Inh (NIK) [%]
CCNCC(Cc1ccccc1)NC(=O)c1cc(Br)c(-c2ccnc3[nH]ccc23)s1.Cl.Cl (stereo not drawn) [GSK1383280]	0	79	18	17	0	79	0	0	10	0
Cn1ccc2ncnc(Oc3ccc(NC(=O)Nc4cnn(C(C)(C)C)c4)c(Cl)c3)c21	0	0	0	12	0	6	2	0	0	0
Cl.Nc1n[nH]c2cc(-c3ccccn3)ccc12 [GSK2189892]	0	0	0	1	0	0	0	0	3	0
O=C(Nc1cccc(C(F)(F)F)c1)c1cccc(Oc2ccc3nccn3n2)c1	52	0	0	17	0	12	2	0	0	36
NC(=O)Nc1sc(-c2ccc(F)cc2)cc1C(N)=O [GW789449]	0	0	0	47	19	36	13	0	0	37
O=C(Nc1cccc(Oc2ccc3nccn3n2)c1)Nc1cccc(C(F)(F)F)c1	0	0	8	7	0	0	0	0	0	27
CC(=O)Nc1nc2cnc(Nc3cc(NC(=O)c4cccc(CC(C)(C)C#N)c4)ccc3C)nc2s1	0	13	6	30	0	0	13	5	5	0
Nc1nccc(-c2ccc3c(N)n[nH]c3c2)n1 [GSK1034945]	0	0	3	9	0	4	0	3	10	0
CN1CCN(CCNc2nc3cc(Oc4ccc(NC(=O)Nc5cc(C(F)(F)F)ccc5F)cc4)ccc3[nH]2)CC1.Cl.Cl [GW768504]	0	0	0	20	0	1	0	0	0	0
N#Cc1cccc(C(=O)NC2CCN(c3ccnc(Nc4ccc(F)cc4)n3)C2)c1 (stereo not drawn) [GSK1379708]	3	0	0	7	11	5	12	0	0	13
COc1cccc(CNC(=O)NC2CCN(c3ccnc(Nc4cc(OC)c(OC)c(OC)c4)n3)C2)c1 (stereo not drawn) [GSK1379765]	15	0	0	45	31	95.9	0	15	31	30
O=C(NOCC1CC1)c1cc(Br)c(F)c(F)c1Nc1ccc(I)cc1Cl	0	0	0	43	0	0	0	0	0	0
Cc1n[nH]c2cc(Nc3ccnc(Nc4cccc(CN5CCOCC5)c4)n3)ccc12 [GW682569]	17	2	0	20	0	29	0	0	15	0
FC(F)(F)c1cc(Br)cc(Nc2nccc(-c3cnn4ncccc34)n2)c1 [GW810578]	0	0	1	15	2	30	51	60	15	21
C[C@@H]1CCN(C(=O)N2CCCC2)C[C@@H]1N(C)c1ncnc2[nH]ccc12	0	4	0	39	5	0	8	0	0	0
CC(=O)Nc1ccc(-c2cc3ncnc(SCC(=O)O)c3s2)cc1	0	0	1	12	6	0	4	1	5	11
Cl.Cl.NC[C@H](CC1CCCCC1)NC(=O)c1ccc(-c2ccnc3[nH]ccc23)s1 [GSK1581428]	0		0	0	14	15	0	1	17	0
Cn1ccc2ncnc(Oc3ccc(NC(=O)Nc4cccc(C(F)(F)F)c4)c(Cl)c3)c21	0	0	0	9	0	0	9	0	0	7
COC(=O)Nc1nc2cc(Oc3ccc(NC(=O)Nc4cc(C(F)(F)F)ccc4Cl)cc3)ccc2[nH]1.Cl [GW697465]	29	0	0	0	3	0	0	0	28	0
O=C(Nc1ccccc1)c1cccc(Oc2ccc3nccn3n2)c1	20	0	2	17	0	12	0	0	0	34
Cn1ccc2ncnc(Oc3ccc(NC(=O)Nc4cc(C(C)(C)C)on4)c(Cl)c3)c21	0	0	17	21	3	0	0	0	3	0
